Results published in the antibiotic and cytotoxicity screens of Wong et al. (2023).
Out of some 39,000 compounds screened, about 3,300 (8.5%) were called active. The full list was thinned out, with actives kept by preference.

system: HepG2; experiment: cytotoxicity call (relative viability < 0.9); conditions: 10 µM

SMILES | cytotoxicity call
COc1ccc(S(=O)(=O)Nc2ccc3c(c2)C(=O)N([C@H](C)CO)C[C@H](C)[C@H](CN(C)C(=O)Nc2ccc(C(F)(F)F)cc2)OCCCC[C@@H](C)O3)cc1 | inactive
C[C@@H]1CN([C@H](C)CO)C(=O)c2c(c3ccccc3n2C)-c2ccccc2CO[C@@H]1CN(C)S(=O)(=O)c1ccc(Cl)cc1 | inactive
C[C@H]1CN([C@@H](C)CO)C(=O)c2cccc(NC(=O)c3ccncc3)c2O[C@H]1CN(C)Cc1ccc(C(=O)O)cc1 | inactive
C[C@@H]1CCCCO[C@H](CN(C)C(=O)Nc2ccc(F)cc2)[C@@H](C)CN([C@@H](C)CO)C(=O)c2cc(NC(=O)Cc3ccccc3)ccc2O1 | inactive
C[C@H]1CN([C@@H](C)CO)C(=O)Cc2cc(NC(=O)C3CC3)ccc2O[C@@H]1CN(C)Cc1ccc(Oc2ccccc2)cc1 | inactive
COc1ccc(S(=O)(=O)N(C)C[C@H]2Oc3ccc(N(C)C)cc3C(=O)N([C@@H](C)CO)C[C@H]2C)cc1 | inactive
Cc1ccc(S(=O)(=O)Nc2ccc3c(c2)C(=O)N([C@H](C)CO)C[C@@H](C)[C@H](CN(C)Cc2ccc(Oc4ccccc4)cc2)O3)cc1 | active
Cc1noc(C)c1S(=O)(=O)Nc1ccc2c(c1)C(=O)N([C@H](C)CO)C[C@H](C)[C@H](CN(C)S(=O)(=O)c1ccccc1)O2 | inactive
CC1(C)CCC(CN2CCN(c3ccc(C(=O)NS(=O)(=O)c4ccc(NCC5CCOCC5)c([N+](=O)[O-])c4)c(Oc4cnc5[nH]ccc5c4)c3)CC2)=C(c2ccc(Cl)cc2)C1 | inactive
Cc1ccc(S(=O)(=O)N[C@@H](Cc2ccccc2)C(=O)NCCn2cc(CN3C(=O)COC[C@H]3c3ccccc3)nn2)cc1 | inactive
O=c1oc2c(O)c(O)cc3c(=O)oc4c(O)c(O)cc1c4c23 | active
C[C@@H]1CN([C@H](C)CO)S(=O)(=O)c2ccc(C#CC(C)(C)O)cc2O[C@@H]1CN(C)Cc1ccncc1 | inactive
COCCOC(=O)C1=C(C)NC(C)=C(C(=O)OC(C)C)C1c1cccc([N+](=O)[O-])c1 (stereo unspecified) | inactive
C[C@H](CO)N1C[C@H](C)[C@@H](CN(C)C(=O)Nc2ccc3c(c2)OCO3)OCCCC[C@H](C)Oc2ccc(NC(=O)c3ccccc3)cc2C1=O | inactive
C[C@H](C(=O)N(C)C[C@H]1OCc2ccccc2-c2c(n(C)c3ccccc23)C(=O)N([C@@H](C)CO)C[C@H]1C)c1ccccc1 | inactive
COc1ccc(S(=O)(=O)Nc2ccc3c(c2)C(=O)N([C@@H](C)CO)C[C@H](C)[C@@H](CN(C)C(=O)Nc2ccc4c(c2)OCO4)OCCCC[C@@H](C)O3)cc1 | inactive
CC(C)NC(=O)Nc1ccc2c(c1)C(=O)N([C@H](C)CO)C[C@H](C)[C@H](CN(C)C(=O)Nc1ccccc1)OCCCC[C@H](C)O2 | inactive
COc1ccc(S(=O)(=O)N(C)C[C@@H]2Oc3cc(C#CC4CCCC4)ccc3S(=O)(=O)N([C@H](C)CO)C[C@@H]2C)cc1 | inactive
Cc1ccc(S(=O)(=O)N(C)C[C@@H]2Oc3ccc(NC(=O)C4CC4)cc3C(=O)N([C@H](C)CO)C[C@@H]2C)cc1 | inactive
COc1cc2c(NC3CCN(C)CC3)nc(N3CCCN(C)CC3)nc2cc1OCCOCCN(C)C | inactive
O=C(CCN1CCNCC1)N1CCCCC1 | inactive
CN1C(=O)Cc2cc(NS(C)(=O)=O)ccc21 | inactive
C[C@@H]1CN([C@H](C)CO)C(=O)Cc2cc(NS(=O)(=O)c3ccc(Cl)cc3)ccc2O[C@H]1CN(C)Cc1ccc(C(F)(F)F)cc1 | active

SMILES | cytotoxicity call
Cc1noc(C)c1S(=O)(=O)Nc1ccc2c(c1)CC(=O)N([C@H](C)CO)C[C@@H](C)[C@H](CN(C)Cc1ccc3c(c1)OCO3)O2 | inactive
CCNC(=O)N1CCN(CCO)CC1 | inactive
O=C(C[C@@H]1CC[C@H]2[C@@H](COC[C@H](O)CN2Cc2cc(F)ccc2F)O1)N[C@H]1CCN(Cc2ccccc2)C1 | inactive
O=C(C[C@@H]1CC[C@@H](NC(=O)CN2CCOCC2)[C@@H](CO)O1)NC1CCC1 | inactive
CC1CCC2(C)C(C=O)=CCCC2C1(C)CC1OC(O)C(=O)C12CO2 (stereo unspecified) | active
COc1ccc([C@H]([C@H](Cc2ccccc2)OC(C)=O)N(C[C@H](/C=C/c2ccccc2)CC(=O)N(C)C)[C@@H](Cc2ccccc2)C(OC)OC)cc1 | active
COc1ccc([Si](C)(C)[C@@H]2[C@@H](CC(=O)N3Cc4ccccc4C[C@H]3CO)O[C@]3(C(=O)N(Cc4ccc(N5CCOC5=O)cc4)c4ccccc43)[C@H]2C)cc1 | inactive
COc1ccc(S(=O)(=O)Nc2cccc3c2O[C@H](CN(C)C(=O)Nc2cccc4ccccc24)[C@H](C)CN([C@H](C)CO)C3=O)cc1 | inactive
COc1c(C)cc(-c2cc3c(c(CCc4ccccc4)n2)[Si](C(C)C)(C(C)C)O[C@H]3c2ccccc2)cc1C | inactive
C[C@@H]1CN([C@@H](C)CO)C(=O)c2cc(NS(=O)(=O)c3cccs3)ccc2O[C@@H]1CN(C)S(=O)(=O)c1cn(C)cn1 | inactive
Cc1noc(C)c1S(=O)(=O)N(C)C[C@H]1Oc2ccc(NC(=O)C3CCCCC3)cc2CC(=O)N([C@@H](C)CO)C[C@H]1C | inactive
C[C@@H]1CN([C@@H](C)CO)C(=O)c2cccc(NS(=O)(=O)c3cn(C)cn3)c2O[C@H]1CN(C)CC1CC1 | inactive
C[C@@H]1CCCCO[C@@H](CN(C)S(=O)(=O)c2ccc(Cl)cc2)[C@H](C)CN([C@H](C)CO)C(=O)c2cc(NC(=O)Cc3ccccc3)ccc2O1 | active
C[C@@H]1CCCCO[C@@H](CN(C)C(=O)Nc2ccc(F)cc2)[C@H](C)CN([C@H](C)CO)C(=O)c2cc(NC(=O)Cc3ccccc3)ccc2O1 | inactive
C[C@H](CO)N1C[C@H](C)[C@@H](CN(C)C(=O)NC2CCCCC2)Oc2ccc(NC(=O)Nc3cccc4ccccc34)cc2CC1=O | inactive
COc1cc(OC)cc(C(=O)OCCCN2CCN(CCCOC(=O)c3cc(OC)cc(OC)c3)CC2)c1 | inactive
COCC(=O)N(C)C[C@H]1Oc2cc(C#CCC3CCCC3)ccc2S(=O)(=O)N([C@H](C)CO)C[C@H]1C | inactive
Cc1noc(C)c1NC(=O)Nc1ccc2c(c1)C(=O)N([C@H](C)CO)C[C@H](C)[C@H](CN(C)Cc1ccc(C(=O)O)cc1)OCCCC[C@@H](C)O2 | inactive
Cc1cncc2cccc(S(=O)(=O)NCCN(C/C=C/c3ccc(Br)cc3)C/C=C/c3ccc(Br)cc3)c12 | inactive
CN1CCN(C(=O)[C@H]2[C@H](CO)[C@H]3Cn4c(cccc4=O)[C@@H]2N3S(=O)(=O)c2ccccc2F)CC1 | inactive
C[C@@H]1CCCCO[C@H](CN(C)CC2CCCCC2)[C@H](C)CN([C@H](C)CO)C(=O)c2cc(NC(=O)Nc3cccc4ccccc34)ccc2O1 | active
Cc1ccc2c(Br)cc(Br)c(OC(=O)c3ccccc3)c2n1 | active
